Rows were chosen to be rich in hits. Some 2.9% of all compounds tested hit in one or more screens of this group.
Rango-impB inh: inhibitors of Rango-importin beta complex formation. Rango CFP/YFP FRET sensor + importin beta, 45 min. Potency, µM (titrated, usually from 92.2 µM), without a hit: at the highest dose inhibition of complex formation. AID 540263. 0.031% of 340,000 active;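 further: potency means the concentration at half of the fitted maximal effect; 0% = DMSO wells and 100% = buffer wells lacking importin beta; nearly all actives have a fitted effect of over 15% in size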
Target sequence (Q14974 whole entry, looked up): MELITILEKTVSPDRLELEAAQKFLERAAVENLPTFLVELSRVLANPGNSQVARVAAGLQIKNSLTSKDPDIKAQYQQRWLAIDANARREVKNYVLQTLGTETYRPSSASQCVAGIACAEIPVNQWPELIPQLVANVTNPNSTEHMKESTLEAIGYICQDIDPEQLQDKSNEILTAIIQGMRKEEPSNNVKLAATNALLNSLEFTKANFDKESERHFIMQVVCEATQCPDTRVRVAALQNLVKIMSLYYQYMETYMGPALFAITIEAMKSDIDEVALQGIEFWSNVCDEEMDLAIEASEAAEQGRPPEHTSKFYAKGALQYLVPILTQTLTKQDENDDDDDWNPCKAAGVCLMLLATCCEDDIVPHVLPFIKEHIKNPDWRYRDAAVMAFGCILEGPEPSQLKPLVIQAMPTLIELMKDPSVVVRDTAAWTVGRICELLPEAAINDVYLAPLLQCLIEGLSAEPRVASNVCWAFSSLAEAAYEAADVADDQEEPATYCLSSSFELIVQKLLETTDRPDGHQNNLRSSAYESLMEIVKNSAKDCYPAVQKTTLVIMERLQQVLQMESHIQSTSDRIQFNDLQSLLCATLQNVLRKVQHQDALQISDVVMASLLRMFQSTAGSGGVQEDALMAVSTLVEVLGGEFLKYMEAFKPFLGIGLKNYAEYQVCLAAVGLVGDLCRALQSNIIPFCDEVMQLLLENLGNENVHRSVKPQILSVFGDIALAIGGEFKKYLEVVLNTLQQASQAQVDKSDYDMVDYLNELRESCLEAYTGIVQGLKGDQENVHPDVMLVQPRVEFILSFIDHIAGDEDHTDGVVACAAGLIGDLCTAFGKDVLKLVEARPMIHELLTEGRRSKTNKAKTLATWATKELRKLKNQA
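FRET biosensor (snurportin 1 IBB flanked by EYFP and cerulean), 50 nM, with compound 5 min, then 0.125 microM importin beta in PBS, 1 mM DTT, 0.02% Tween-20, 0.1% BSA. CFP/YFP ratio read after 45 min at room temperature; pre-read flags interference.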
Rango dissoc inh: inhibitors of RanGTP-induced Rango-importin beta complex dissociation; Potency, µM (titrated, usually from 46.1 µM), without a hit: at the highest dose activity change, negative = inhibition; O95149+P62826; AID 540253; Biochemical FRET Rango-importin beta, RanGTP-induced dissociation; 0.071% of 340,000 active; further: potency means the concentration at half of the fitted maximal effect; % of control where 0% means no effect; nearly all actives have a fitted effect of over 45% in size
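Quantitative HTS using a FRET biosensor: 0.1 uM Rango, 0.25 uM importin beta, 0.6 uM Ran, 2 mM GTP, 0.2 uM RCC1 final, PBS with DTT, Tween-20 and BSA. Post-read taken 45 min after Ran addition.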
DRD3 agonist: activates the human D3 dopamine receptor | D3R DiscoveRx beta-arrestin cells, luminescence, 90 min | AID 652048 | 0.58% of 410,000 active | max activation, %; in the data active means max activation above about 30%; further: 0% is about no effect
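Cells at 1500/well, incubated overnight, then treated with pinned compounds (dopamine as control) for 90 min at 37 degrees C. DiscoveRx reagent added for 30 - 60 minutes at room temperature; luminescence read.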
D3 antag: antagonists of human D3 dopamine receptor. P35462. D3R cells, DiscoveRx beta-arrestin luminescence, antagonist mode; hits give low values. max response, negative = inhibition, %. 2.5% of 360,000 active. AID 652054; in the data active means max response below about -50%; inconclusive means no clear call, values can overlap the other calls; further: on the % scale 0 is the no-effect control and ±100 the full control effect
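Cells expressing the human receptor were seeded at 1500 cells/well, incubated overnight at 37 degrees C in 5% CO2, then exposed to library compounds with dopamine controls for 90 minutes at 37 degrees C before luminescent detection.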
Mm-Cpn inhibitor: inhibitors of Methanococcus maripaludis chaperonin TRiC (MmCpn); purified Mm-Cpn ATPase, ADP Transcreener TR-FRET; Potency, µM (top dose mostly 76.9 µM), for inactives: at the highest dose activity, negative = inhibition, usual class: inhibitors; 0.031% of 330,000 active; AID 504842; active means well fitted inhibition curve with a large enough effect; inconclusive means small, poorly fitted or top-dose-only effect; further: potency means the concentration at half of the fitted maximal effect; on the % scale 0 is the no-effect control and ±100 the full control effect; nearly all actives have a fitted effect of over 80% in size
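ATPase turnover read by TR-FRET ADP competition (Eu cryptate antibody/ADP-d2, 665/590 nm): 10uM ATP final, 25nM Mm-CPN final, 30 min 37degC after 10-min compound preincubation, pH 7.4 Tris/KCl/MgCl2/DTT buffer.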
TSG101-PTAP inh: blocks PTAP/TSG101 interaction to inhibit HIV-1 budding; Q99816; Fluorescence polarization, FITC-PTAP peptide / Tsg101 binding; Potency, µM (doses to about 115 µM), without a hit: at the highest dose activity change, negative = inhibition, actives largely listed as inhibitors; 340,000 tested, under 10 active; active means well fitted inhibition curve with a large enough effect in the main read-out, with a control signal flat, not every such curve was filed as active; inconclusive means small, poorly fitted or top-dose-only effect, or effect the other way, or a change in a side signal; inactive means no such curve, though single readings can be large or run the other way; further: potency means the concentration at half of the fitted maximal effect; % of control where 0% means no effect
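FP read-out: FITC-PTAP peptide, 50 nM final, binding Tsg101 binding domain, 10 uM final; 20 min, r.t.; 10 mM HEPES pH 7.5, 0.15 M NaCl, 0.01% Tween 20, 3 mM EDTA, 0.1 mM TCEP.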
An asterisk follows results filed as active; u = inconclusive; x = no result given. Unless noted, the call rests on the fitted dose curve.

SMILES | Rango-impB inh | Rango dissoc inh | DRD3 agonist | D3 antag | Mm-Cpn inhibitor | TSG101-PTAP inh
O=C(N/N=C/c1cccs1)c1cc(-c2ccncc2)nc2ccccc12 | -1.0% | 1.0% | -18.9 | -23.6 | 0.2% | -2.5%
CCn1c(=O)cc(SCC(=O)NCc2cccc(Cl)c2)c2ccccc21 | x | x | -2.0 | x | x | x
Cc1cccc(Cn2c(COc3ccccc3)nc3ccccc32)c1 | x | x | 7.9 | x | x | x
COc1ccc(OCCN2CCC(C(=O)NC(c3ccc(OC)cc3)c3ccccn3)CC2)cc1 (stereo not given) | x | x | -21.9 | -66.8* | x | x
O=C(c1cc2ccccc2o1)N1CCN(C/C=C/c2ccccc2)CC1 | 0.7% | -0.6% | -18.6 | -78.1* | 0.4% | -1.5%
Cc1ccc(CNC(=O)C2CCCN(S(=O)(=O)c3cccc4nsnc34)C2)cc1 (stereo not given) | x | x | -7.6 | x | x | x
COc1ccc(OCCN2CCC(C(=O)NC(c3ccccc3)c3ccc4ccccc4n3)CC2)cc1 (stereo not given) | x | x | -13.2 | -102.4* | x | x
O=Cc1c(Sc2ccccc2)nc2ccccn2c1=O | -6.7% | -9.5% | 5.6 | 9.5 | -0.1% | -6.2%
CN(C)c1ccc(/C=C/C=C2/SC(=S)N(c3ccccc3)C2=O)cc1 | -3.5% | 1.4% | -9.7 | -66.6* | 0.9% | 2.7%
Cc1ccc2nc(Cl)c(C3CC(c4cccs4)=NN3C(=O)CCCC(=O)O)cc2c1 (stereo not given) | -5.2% | -8.3% | 31.5* | 12.1 | -4.2% | 0.6%
Fc1ccc(-c2nc3c(Cl)cc(C(F)(F)F)cn3c2Cc2ccsc2)cc1 | x | x | 0.0 | -26.7 | x | x
CN(C)C(CNc1ccc(C(F)(F)F)cn1)c1ccccc1 (stereo not given) | 0.5% | -7.6% | -14.7 | -58.6* | -1.1% | -2.8%
COc1ccc(Cl)cc1C(=O)NNC(=O)COC(=O)CCN=C1NS(=O)(=O)c2ccccc21 | -3.8% | -7.9% | -64.5 | -108.0* | 0.7% | 2.1%
COc1cccc(CNC(=O)COCc2cc(-c3ccc4c(c3)OCO4)on2)c1 | x | x | 5.2 | x | x | x
Cc1ccc(C(=O)CC(=O)c2cc(Cl)ccc2O)cc1 | -2.6% | -7.8% | 3.5 | -9.3 | -11.3% | -2.5%
CC(C)N(C(=O)Cn1cc(SCC(=O)Nc2ccccc2C(F)(F)F)c2ccccc21)C(C)C | x | x | -12.5 | x | x | x
Cc1ccc(C(NC(=O)Cc2cccs2)C(=O)Nc2ccc(C(C)C)cc2)cc1 (stereo not given) | x | x | -8.7 | x | x | x
CC(C)(C)OC(=O)N1CCC[C@H]1C(=O)NCc1ccc(F)cc1F | x | x | -1.1 | 13.7 | x | x
Cc1ccccc1NC(=O)Cn1c(=O)n(Cc2ccc3c(c2)OCO3)c(=O)c2ccccc21 | x | x | -1.7 | x | x | x
O=C(NCC(c1ccco1)N1CCN(c2ccccc2F)CC1)c1ccco1 (stereo not given) | -0.5% | 0.4% | 38.5* | 2.1 | -9.6% | -0.9%
CCOC(=O)CSC1=NC(=O)/C(=C\c2ccc(Cl)cc2)S1 | 5.5% | -15.5% | -4.6 | -77.8* | 0.1% | 6.7%
O=C1C(=Cc2ccncc2)CCCc2ccccc21 | x | x | -4.9 | -9.6 | x | x
Cn1c(=O)c2cc(NC(=S)NCc3ccccc3F)ccc2n1Cc1ccccc1 | x | x | -11.1 | -13.7 | x | x
CCOc1ccc(CNC(=O)C(C)n2ncn3cccc3c2=O)cc1 (stereo not given) | x | x | -8.1 | x | x | x
CC(=O)Nc1cc[n+](C(C)C(=O)c2ccc(Br)cc2)cc1 (stereo not given) | 0.4% | 9.7% | -16.1 | -84.0* | -3.3% | -0.1%
SMILES | Rango-impB inh | Rango dissoc inh | DRD3 agonist | D3 antag | Mm-Cpn inhibitor | TSG101-PTAP inh
CC(C)(C)OC(=O)C[C@@H]1C/C=C\C[C@H](CC(=O)N(CCO)Cc2ccccc2)C(=O)NC[C@@H](c2ccccc2)OC1=O | 2.2% | -5.0% | -42.1 | -95.5* | -1.2% | -4.6%
COC(=O)c1cc(S(=O)(=O)N2CCN(c3cccc(OC)c3)CC2)cn1C | -1.0% | -14.9% | 21.2 | 10.0 | -2.3% | 1.6%
Cc1ccc(CN2CCN(Cc3ccc(-n4cccn4)cc3C)CC2CCO)cc1 (stereo not given) | -1.7% | 3.7% | -16.5 | u | 5.8% | -0.3%
O=Cc1c(Sc2ccccn2)nc2ccccn2c1=O | -2.0% | -4.5% | 2.7 | -51.7* | -3.4% | -6.1%
C[C@@H]1Cn2cnc(C(=O)NCc3ccc(CNC(=O)OC(C)(C)C)cc3)c2C(=O)N1 | x | x | -0.9 | 10.7 | x | x
COc1ccc2c(c1)C=C(CN1CCC(CO)(CCc3ccccc3)CC1)CO2 | 9.9% | 1.5% | -22.1 | -86.5* | -11.7% | 1.6%
CC(=O)Nc1ccc(NC(=O)CN2CCN(c3ccccn3)CC2)cc1 | -2.1% | -1.9% | 11.2 | 0.0 | u | 1.2%
CCOC(=O)c1cc(OC(=O)c2ccc(OC)c(OC)c2)n(-c2ccccc2)n1 | x | x | 7.1 | x | x | x
CCC[C@@H](CN1CCC[C@H]1CN1C(N)=NC[C@@H]1Cc1ccccc1)N1C[C@@H](Cc2ccccc2)N(CCCC2CCCC2)C1=N | 4.1% | -6.8% | -55.4 | -64.1* | -0.1% | x
CCOc1ccc2nc(N(CCN(C)C)C(=O)c3cc4ccccc4cc3OC)sc2c1 | 2.7% | 7.0% | -5.5 | u | -1.9% | -0.9%
CCOc1ccc(-c2cc3nc(C4CCN(C(=O)OC(C)(C)C)CC4)c(C(=O)Nc4ccc(C)cc4C)cn3n2)cc1 | x | x | 17.3 | x | x | x
Cc1cccc(C)c1N(CCCc1cccnc1)C(=O)C(C)N (stereo not given) | x | x | 3.9 | x | x | x
C(=C\c1ccccc1)/CN1CCN(C(c2nnnn2-c2ccc3c(c2)OCCO3)C2CC2)CC1 (stereo not given) | x | x | 40.9* | u | x | x
CCN(CC)S(=O)(=O)c1ccc2c(c1)N(CC(=O)NCCc1ccccc1)C(=O)CO2 | x | x | -7.0 | x | x | x
C[C@H](CO)N1C[C@H](C)[C@@H](CN(C)S(=O)(=O)c2cn(C)cn2)Oc2c(NS(=O)(=O)c3ccccc3)cccc2C1=O | -2.6% | -11.6% | 49.5* | 49.5 | -3.5% | -4.4%
COC(=O)c1cc(Cl)ccc1NC(=O)CSc1ncc(S(=O)(=O)c2ccc(Br)cc2)c(=O)[nH]1 | x | x | 1.4 | x | x | x
CCOc1cccc2sc(N(CCN(C)C)C(=O)c3ccc4c(c3)OCCO4)nc12 | 0.7% | -0.3% | -18.6 | -66.4* | 1.5% | x
CCOC(=O)c1cccc(NC(=O)c2ccc(-n3cnnn3)cc2)c1 | -5.4% | -11.2% | 74.3* | -2.6 | 1.1% | -4.3%
COc1ccc2nc3sc(C(=O)NCCCN4CCc5ccccc5C4)cc3cc2c1 | 0.7% | 3.3% | -23.8 | -88.3* | -3.7% | -2.1%
O=C(NCc1ccc(C(F)(F)F)cc1)c1cccc2c(-c3ccc(F)c(F)c3)coc12 | x | x | -1.2 | 0.0 | x | x
COc1cc2c(cc1OC)CN(C1CCC(C(C)(C)C)CC1)CC2 (stereo not given) | 3.4% | 12.5% | -19.4 | -88.1* | x | -1.6%
